12-hLO inh: inhibitors of human 12-lipoxygenase (ALOX12) | P18054 | purified 12-hLO, xylenol orange hydroperoxide absorbance | Potency, µM (top dose mostly 57.1 µM), for the others: top-dose activity change, negative = inhibition, actives largely listed as inhibitors | 150,000 compounds, 0.12% hits | AID 1452; further: potency means the concentration at half of the fitted maximal effect; nearly all actives have a fitted effect of over 55% in size
Target sequence (P18054 whole entry, looked up): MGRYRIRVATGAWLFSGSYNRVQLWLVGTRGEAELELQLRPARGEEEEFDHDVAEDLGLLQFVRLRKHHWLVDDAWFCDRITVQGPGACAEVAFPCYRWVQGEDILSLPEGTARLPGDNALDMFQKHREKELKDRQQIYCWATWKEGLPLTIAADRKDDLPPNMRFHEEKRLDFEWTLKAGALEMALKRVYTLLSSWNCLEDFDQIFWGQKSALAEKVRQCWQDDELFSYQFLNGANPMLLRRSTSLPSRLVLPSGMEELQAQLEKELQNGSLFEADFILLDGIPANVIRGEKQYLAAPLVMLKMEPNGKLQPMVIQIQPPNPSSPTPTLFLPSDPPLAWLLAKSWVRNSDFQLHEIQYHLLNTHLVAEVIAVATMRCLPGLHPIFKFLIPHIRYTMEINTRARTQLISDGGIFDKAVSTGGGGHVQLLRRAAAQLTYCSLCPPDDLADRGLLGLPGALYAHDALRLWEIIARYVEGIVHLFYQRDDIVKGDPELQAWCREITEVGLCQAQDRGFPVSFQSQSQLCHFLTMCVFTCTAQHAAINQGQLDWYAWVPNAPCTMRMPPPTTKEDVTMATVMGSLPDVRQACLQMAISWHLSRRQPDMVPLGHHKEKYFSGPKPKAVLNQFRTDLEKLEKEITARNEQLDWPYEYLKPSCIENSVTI
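150 nM 12hLO, 25 mM Hepes pH 7.0 + 0.01% Triton X-100; cpd preinc 15 min RT; 40 uM arachidonic acid, 30 min RT; Fe-XO 30 min; A573/A405 ratio as read-out.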
PNC assembly inh: perinucleolar compartment assembly inhibition | PC3M PTB-GFP, PNC prevalence imaging, 16 h; stronger effect = lower value | activity change (PNC), negative = inhibition, % at 10 µM | 140,000 compounds, 3.1% hits;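 active means readout at or below -70, meaning at least 70% loss of cells showing the perinucleolar compartment, a nuclear body marking cancer cells; inconclusive means readout between -30 and a set limit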;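 further: plate controls were DMSO wells for no effect and camptothecin positive control wells for full effect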
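Compounds are pinned in duplicate onto adhered PC3M cells stably expressing GFP-tagged PTB and incubated 16 h at 37 C. Cells are then fixed, nuclei stained with Hoechst, and PNC-positive cells counted.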
ALOX15B inhib: 15-hLO-2 (ALOX15B) enzyme inhibition. 110,000 compounds, 0.56% hits. O15296. Potency, µM (titrated, usually from 57.1 µM), for inactives: at the highest dose activity change, negative = inhibition, hits mostly inhibitors. purified 15hLO-2, xylenol orange hydroperoxide absorbance; further: potency means the concentration at half of the fitted maximal effect; nearly all actives have a fitted effect of over 60% in size
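Purified human 15hLO-2 (50 nM) preincubated 15 min with compound, then 45 uM arachidonic acid for 90 min at RT in 25 mM Hepes pH 7.5, 0.01% Triton X-100. Hydroperoxide detected by Fe-xylenol orange; 573/405 nm absorbance ratio.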
* hit, by the source's call; ? = inconclusive; . = no result given; [ ] = dose if it differs, or a comment. A selection: hits, their analogues and other compounds. The true share with any hit is near 3.2%. Unless noted, the call rests on the fitted dose curve; in most records, active means well fitted curve in the direction sought with a large enough effect; inconclusive means small, poorly fitted or top-dose-only effect, or another doubt; inactive means no such curve, though single readings can be large; an effect the other way counts as inactive or inconclusive. Unless noted, on the % scale 0 is the no-effect control and ±100 the full control effect.

SMILES	12-hLO inh	PNC assembly inh	ALOX15B inhib
Cc1ccc(C2C(C#N)=C(N)SC(N)=C2C#N)cc1	?	-26	?
Cc1sc(NC(=S)NC(=O)CCc2ccccc2)c(C(N)=O)c1C	-7%	-121*	.
CC(C)=CCC/C(C)=C/C=O	0%	.	2%
CC12CCC(c3c(CO)nn(-c4ccccc4)c31)C2(C)C (stereo unspecified)	1%	?	2%
NCCCCCc1cnc[nH]1	5%[0.00818 µM]	.	28%[0.0915 µM]
COC(=O)CCC(=O)NC(=S)Nc1sc(C)c(C)c1C(N)=O	1%	-124*	.
CC(=O)/C(C#N)=C1\NC(=O)C(Cc2ccc(C)c(C)c2)S1 (stereo unspecified)	-20%	-108*	2%
O=C(COC(=O)C12CC3CC(CC(C3)C1)C2)Nc1ncc(Cl)cc1Cl	-2%	-88*	-14%
COc1nc2ccccc2c(=O)n1OCC(C)C	-1%	-82*	-7%
Cc1cc(C)c2c(c1)[C@@H]1C=CC[C@@H]1[C@H](c1ccc(S(=O)(=O)N3CCOCC3)cc1)N2	0%	-81*	.
CCOc1ccc(-n2c(Cc3cc(=O)[nH]c(=O)[nH]3)nnc2SCC(=O)NC2CCCC2)cc1	5%	-22	-3%
COc1cccc(-c2cc(C(=O)N3C(C)CCCC3C)no2)c1 (stereo unspecified)	0%	-91*	5%
Cc1ccc(C(=O)NC(O)C(Cl)Cl)cc1 (stereo unspecified)	-4%	71	.
Cc1ccc(NC(=S)/N=C(\N)Nc2nc(C)c3ccccc3n2)cc1C	5.6µM*	-6	.
CC(NC(=O)c1ccc2c(c1)OCO2)C1CCCO1 (stereo unspecified)	-5%	25	-1%
CN(C)Cc1ccccc1-c1nc(NCc2ccccc2)c2ccccc2n1	-4%	.	36%
CCN(CC)S(=O)(=O)c1ccc(N2C(=O)Nc3ccccc3N2O)cc1	2%	54	.
CCC(C)(C)n1nnnc1C(c1ccc2ncccc2c1)N1CCN(c2nc3ccccc3s2)CC1 (stereo unspecified)	-3%	-86*	6%[11.4 µM]
CCCCSc1nc2c(cnn2-c2ccc(C)c(C)c2)c(=O)[nH]1	-3%	21	2%
COC(=O)c1ccc(C(NC(=O)OCc2ccccc2)/C(=C/[C@@H](C)C(=O)N(C)Cc2cccnc2)c2cccnc2)cc1 (stereo partly specified)	0%	.	15%
[S-]C(=Nc1ccc(Cl)cc1)N[n+]1ccccc1	1%	-23	.
COc1ccccc1-c1cc(C(=O)Nc2cc(C)nn2-c2ccccc2)no1	2%	-129*	-2%
CCN(CC)CCC[C@H](C)Nc1c2ccc(Cl)cc2nc2ccc(OC)cc12	0%[25.6 µM]	.	30%[25.6 µM]
COc1ccc2cc(/C=N/NC(=O)c3c(Cl)cnn3C)c(Cl)nc2c1	2%	-86*	.
Cc1ccc(S(=O)(=O)NNC(=O)C2CCN(Cc3ccccc3)CC2)cc1	-2%	-100*	.
SMILES	12-hLO inh	PNC assembly inh	ALOX15B inhib
Cc1cccc(NC(=S)NCCc2c[nH]c3ccccc23)c1	?	-1	.
CCOC(=O)CN1C(=O)CN(c2ccc(C)c(C)c2)C1=O	1%	?	.
C=C1C[C@@]23C[C@@]1(O)CC[C@@H]2[C@]12C=C[C@@H](O)[C@](C)(C(=O)O1)[C@@H]2[C@@H]3C(=O)O	-1%	.	-6%
Cc1ccc(C(=O)NCC(C)(C)N2CCOCC2)s1	-4%	4	3%
Cc1cc(C)c(NC(=S)NC(=O)c2ccc(-c3ccccc3)cc2)c(C)c1	4%	24	.
COC(=O)c1c(NC(=O)CN2CCC3(O)CCCCC3C2c2cc(OC)ccc2OC)sc(C)c1C (stereo unspecified)	1%	-16	.
N#CCCn1c(=O)c(-c2cccs2)nc2cnc(N3CCNCC3)nc21	0%	.	16%
O=C(CCc1ccccc1)Nc1cc2c(cc1Cl)OCCO2	-1%	-109*	.
c1ccc(-c2cn3c(n2)-c2ccccc2C3)cc1	-2%	43	.
COC(=O)CC1C2(C)CC34OC5(C)O[C@@]6(C7/C(=C(/OC)C(C)C)C(=O)OC(c8ccoc8)[C@@]7(C)C(OC(=O)C(C)C)C(OC)[C@]6(O5)[C@@]13C)C(OC)[C@]4(OC)C2OC(C)=O (stereo partly specified)	-5%	.	-17%
CN(C)CCCC1(c2ccc(F)cc2)OCc2cc(C#N)ccc21 (stereo unspecified)	1%	-115*	.
CCOC(=O)c1cc(C)[nH]c(=S)c1C#N	-7%	40	25µM*
COc1ncc2nc(-c3cn(C)c4ccccc34)c(=O)n(CCC#N)c2n1	.	.	-2%
CC(=O)c1ccc2c(c1)Nc1ccccc1S2	-25%	-15	-26%
Cc1cc(F)c(Nc2ncnc3cc(OCc4ccccc4)ccc23)cc1O	-2%[0.00818 µM]	.	8%[0.0915 µM]
CC(=O)Nc1ccc(N/C=C/C(=O)c2ccco2)cc1	-10%	?	1%
Cc1noc(C)c1C(=O)N1CCC2(CCN(Cc3cc(C(F)(F)F)cc(C(F)(F)F)c3)CC2)CC1	3%	.	29%
Cc1o[nH]c(=O)c1CC[C@H](N)C(=O)O	-1%	.	18%
CNC(=S)N/N=C(\C)c1ccc(N2CCOCC2)cc1	-3%	-112*	.
C=C1C(=O)C=C2CN(C(=O)c3ccccc3)[C@@](Cc3ccc(F)cc3)(C(=O)OC)[C@@H]12	-5%	-119*	-26%
